# Source: article PMC7862700, “An all-to-all approach to the identification of sequence-specific readers for epigenetic DNA modifications on cytosine”
# Legend:
# Assay in all cases: DAPPL (digital affinity profiling via proximity ligation, sequencing); 10 mM Tris-HCl pH 7.5, 50 mM NaCl, 1 mM DTT, 4% glycerol, room temperature, 30 min; GST-TFs on glutathione beads, 16-mer random dsDNA library, 0.1% formaldehyde crosslink after washing; high values mean tight binding
# FLI1 = molecular target: T1, FLI1 (Homo sapiens, UniProt Q01543 1-452); conditions: protein: recombinant; tags: N-terminal GST; dsDNA, one strand shown
# T1 sequence: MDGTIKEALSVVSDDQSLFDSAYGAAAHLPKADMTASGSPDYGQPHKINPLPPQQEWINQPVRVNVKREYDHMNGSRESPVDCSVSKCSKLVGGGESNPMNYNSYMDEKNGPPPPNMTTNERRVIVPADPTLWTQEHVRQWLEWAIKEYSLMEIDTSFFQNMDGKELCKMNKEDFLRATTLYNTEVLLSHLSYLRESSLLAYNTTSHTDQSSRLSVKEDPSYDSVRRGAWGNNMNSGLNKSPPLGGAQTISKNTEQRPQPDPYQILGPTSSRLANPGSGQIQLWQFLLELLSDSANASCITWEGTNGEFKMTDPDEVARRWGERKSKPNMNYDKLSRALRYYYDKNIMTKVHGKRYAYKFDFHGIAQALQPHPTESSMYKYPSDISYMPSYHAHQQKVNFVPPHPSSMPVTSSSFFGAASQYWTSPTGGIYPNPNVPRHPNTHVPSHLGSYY
# Method in brief: (§1)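 Each value of binding signal is a hexamer's read frequency for a factor divided by the same hexamer's frequency in the tag-only sample. Barcoded, bead-captured GST fusions of human transcription factors made in yeast were pooled with that sample and incubated with 200 nmole of a random double-stranded 16-mer DNA library in Tris/NaCl/DTT/glycerol buffer at room temperature for 30 min. Washing, 0.1% formaldehyde crosslinking, proximity ligation, PCR and Illumina NextSeq500 sequencing followed.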
# ELK1 = molecular target: T2, ELK1 (Homo sapiens, UniProt P19419 1-428); conditions: protein: recombinant; tags: N-terminal GST; dsDNA, one strand shown
# T2 sequence: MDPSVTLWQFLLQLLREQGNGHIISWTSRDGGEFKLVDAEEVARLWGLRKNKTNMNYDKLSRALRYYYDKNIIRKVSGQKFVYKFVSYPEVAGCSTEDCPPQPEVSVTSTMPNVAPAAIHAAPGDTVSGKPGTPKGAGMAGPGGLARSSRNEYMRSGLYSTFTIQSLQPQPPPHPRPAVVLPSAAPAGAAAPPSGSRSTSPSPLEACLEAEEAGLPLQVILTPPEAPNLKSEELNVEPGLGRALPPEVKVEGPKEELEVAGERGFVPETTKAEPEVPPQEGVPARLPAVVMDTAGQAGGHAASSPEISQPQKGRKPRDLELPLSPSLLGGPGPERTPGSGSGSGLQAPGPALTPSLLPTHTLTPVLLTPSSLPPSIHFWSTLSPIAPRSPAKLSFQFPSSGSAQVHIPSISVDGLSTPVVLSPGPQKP
# Method in brief: as §1
# GABPA = molecular target: T3, GABPA (Homo sapiens, UniProt Q06546 1-454); conditions: protein: recombinant; tags: N-terminal GST; dsDNA, one strand shown
# T3 sequence: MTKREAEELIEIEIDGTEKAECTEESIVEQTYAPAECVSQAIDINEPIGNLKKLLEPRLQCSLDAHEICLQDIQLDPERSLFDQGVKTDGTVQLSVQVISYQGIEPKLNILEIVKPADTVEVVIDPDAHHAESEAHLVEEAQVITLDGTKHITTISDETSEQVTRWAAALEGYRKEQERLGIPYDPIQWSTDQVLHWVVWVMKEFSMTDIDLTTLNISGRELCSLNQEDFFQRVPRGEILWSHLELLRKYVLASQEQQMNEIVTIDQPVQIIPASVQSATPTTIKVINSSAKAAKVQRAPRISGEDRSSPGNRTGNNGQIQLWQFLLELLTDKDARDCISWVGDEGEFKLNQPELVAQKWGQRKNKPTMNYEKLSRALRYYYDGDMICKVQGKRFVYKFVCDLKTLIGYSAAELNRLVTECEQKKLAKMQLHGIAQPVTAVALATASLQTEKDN
# Method in brief: as §1
# ERG = molecular target: T4, ERG (Homo sapiens, UniProt P11308 1-479); conditions: protein: recombinant; tags: N-terminal GST; dsDNA, one strand shown
# T4 sequence: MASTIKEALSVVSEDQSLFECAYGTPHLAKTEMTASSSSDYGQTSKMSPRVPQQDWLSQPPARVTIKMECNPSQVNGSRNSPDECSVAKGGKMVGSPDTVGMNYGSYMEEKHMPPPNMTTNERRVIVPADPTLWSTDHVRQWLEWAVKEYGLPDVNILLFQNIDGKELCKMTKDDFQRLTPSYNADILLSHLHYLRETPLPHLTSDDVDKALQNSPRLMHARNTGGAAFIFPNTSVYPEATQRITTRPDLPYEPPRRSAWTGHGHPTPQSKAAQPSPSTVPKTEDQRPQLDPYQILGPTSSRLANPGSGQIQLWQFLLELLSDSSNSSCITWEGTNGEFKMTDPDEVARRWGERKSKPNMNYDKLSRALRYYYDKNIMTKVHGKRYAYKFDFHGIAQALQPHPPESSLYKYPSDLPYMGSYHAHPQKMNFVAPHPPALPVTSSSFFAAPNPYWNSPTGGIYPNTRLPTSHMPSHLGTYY
# Method in brief: as §1
# ELF1 = ELF1 (Homo sapiens, UniProt P32519 1-619); conditions: protein: recombinant; tags: N-terminal GST; dsDNA, one strand shown
# Sequence of ELF1 (P32519 whole entry): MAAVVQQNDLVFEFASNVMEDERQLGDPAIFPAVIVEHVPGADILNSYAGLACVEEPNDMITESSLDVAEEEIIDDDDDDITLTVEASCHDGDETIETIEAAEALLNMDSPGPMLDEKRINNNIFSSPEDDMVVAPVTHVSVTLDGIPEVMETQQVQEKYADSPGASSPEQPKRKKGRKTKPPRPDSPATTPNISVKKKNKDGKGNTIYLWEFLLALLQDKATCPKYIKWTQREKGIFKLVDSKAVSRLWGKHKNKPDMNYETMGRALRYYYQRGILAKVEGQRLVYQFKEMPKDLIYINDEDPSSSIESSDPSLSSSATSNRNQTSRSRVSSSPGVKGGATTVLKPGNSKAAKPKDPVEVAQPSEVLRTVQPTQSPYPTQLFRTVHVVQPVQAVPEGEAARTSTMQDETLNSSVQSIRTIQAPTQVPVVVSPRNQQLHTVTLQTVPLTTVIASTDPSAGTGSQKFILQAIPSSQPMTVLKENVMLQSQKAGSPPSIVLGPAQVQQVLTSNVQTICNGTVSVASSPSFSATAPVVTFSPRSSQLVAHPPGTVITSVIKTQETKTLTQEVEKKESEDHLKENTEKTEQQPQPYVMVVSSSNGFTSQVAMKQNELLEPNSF
# Method in brief: as §1
# EHF = molecular target: T5, EHF (Homo sapiens, UniProt Q9NZC4 1-300); conditions: protein: recombinant; tags: N-terminal GST; dsDNA, one strand shown
# T5 sequence: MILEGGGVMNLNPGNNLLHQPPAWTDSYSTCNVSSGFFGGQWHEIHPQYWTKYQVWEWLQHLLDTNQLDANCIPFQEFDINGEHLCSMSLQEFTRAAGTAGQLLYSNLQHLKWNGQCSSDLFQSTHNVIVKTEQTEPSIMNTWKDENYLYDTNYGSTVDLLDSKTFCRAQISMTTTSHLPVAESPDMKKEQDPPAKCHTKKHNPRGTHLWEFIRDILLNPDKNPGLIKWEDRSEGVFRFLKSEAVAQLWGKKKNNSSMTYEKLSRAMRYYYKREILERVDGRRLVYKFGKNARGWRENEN
# Method in brief: as §1
# SPI1 = SPI1 (Homo sapiens, UniProt P17947 1-270); conditions: protein: recombinant; tags: N-terminal GST; dsDNA, one strand shown
# Method in brief: as §1
# SPIB = SPIB (Homo sapiens, UniProt Q01892 1-262); conditions: protein: recombinant; tags: N-terminal GST; dsDNA, one strand shown
# Sequence of SPIB (Q01892 whole entry): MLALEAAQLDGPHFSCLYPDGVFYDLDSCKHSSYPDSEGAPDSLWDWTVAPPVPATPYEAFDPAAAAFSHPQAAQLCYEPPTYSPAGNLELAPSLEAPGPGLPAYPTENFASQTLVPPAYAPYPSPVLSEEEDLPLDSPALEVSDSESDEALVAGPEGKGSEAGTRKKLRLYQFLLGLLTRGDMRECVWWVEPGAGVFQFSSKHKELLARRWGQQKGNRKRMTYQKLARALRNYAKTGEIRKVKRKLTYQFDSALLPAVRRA
# Method in brief: as §1
# ELK3 = molecular target: T6, ELK3 (Homo sapiens, UniProt P41970 1-407); conditions: protein: recombinant; tags: N-terminal GST; dsDNA, one strand shown
# T6 sequence: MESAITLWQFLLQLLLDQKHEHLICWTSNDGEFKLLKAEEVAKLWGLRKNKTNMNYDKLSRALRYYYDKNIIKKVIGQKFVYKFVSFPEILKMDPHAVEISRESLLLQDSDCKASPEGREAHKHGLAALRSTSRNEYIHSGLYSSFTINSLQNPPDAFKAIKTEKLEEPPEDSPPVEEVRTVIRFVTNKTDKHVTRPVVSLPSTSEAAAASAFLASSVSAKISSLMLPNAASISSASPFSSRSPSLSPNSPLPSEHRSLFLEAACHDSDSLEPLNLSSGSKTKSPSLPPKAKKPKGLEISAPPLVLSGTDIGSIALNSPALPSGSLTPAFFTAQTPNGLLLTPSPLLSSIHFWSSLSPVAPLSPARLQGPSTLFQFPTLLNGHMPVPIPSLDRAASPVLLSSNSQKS
# Method in brief: as §1
# FEV = molecular target: T7, FEV (Homo sapiens, UniProt Q99581 1-238); conditions: protein: recombinant; tags: N-terminal GST; dsDNA, one strand shown
# T7 sequence: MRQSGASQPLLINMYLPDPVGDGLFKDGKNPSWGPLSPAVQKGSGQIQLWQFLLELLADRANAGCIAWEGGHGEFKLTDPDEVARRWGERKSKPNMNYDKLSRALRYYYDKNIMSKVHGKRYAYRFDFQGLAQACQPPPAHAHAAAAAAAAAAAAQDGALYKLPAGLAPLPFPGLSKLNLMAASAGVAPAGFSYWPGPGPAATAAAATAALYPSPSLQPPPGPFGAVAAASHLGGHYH
# Method in brief: as §1
# ETV5 = ETV5 (Homo sapiens, UniProt P41161 1-510); conditions: protein: recombinant; tags: N-terminal GST; dsDNA, one strand shown
# Sequence of ETV5 (P41161 whole entry): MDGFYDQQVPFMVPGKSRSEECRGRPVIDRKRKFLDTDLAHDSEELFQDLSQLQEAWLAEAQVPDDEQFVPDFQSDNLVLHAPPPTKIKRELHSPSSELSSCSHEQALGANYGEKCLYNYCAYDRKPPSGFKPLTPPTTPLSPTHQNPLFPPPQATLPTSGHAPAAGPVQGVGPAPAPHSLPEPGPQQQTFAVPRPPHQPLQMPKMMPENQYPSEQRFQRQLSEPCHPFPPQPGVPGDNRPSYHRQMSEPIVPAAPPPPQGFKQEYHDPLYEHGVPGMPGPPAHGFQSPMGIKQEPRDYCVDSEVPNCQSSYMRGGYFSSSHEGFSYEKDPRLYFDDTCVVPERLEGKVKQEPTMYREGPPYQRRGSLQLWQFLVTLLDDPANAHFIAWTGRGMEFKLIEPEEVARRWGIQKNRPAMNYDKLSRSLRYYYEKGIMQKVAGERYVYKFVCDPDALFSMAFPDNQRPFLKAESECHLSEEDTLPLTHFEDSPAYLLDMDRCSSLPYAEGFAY
# Method in brief: as §1
# HSF1 = HSF1 (Homo sapiens, UniProt Q00613 1-529); conditions: protein: recombinant; tags: N-terminal GST; chain copies: 3; dsDNA, one strand shown
# Sequence of HSF1 (Q00613 whole entry): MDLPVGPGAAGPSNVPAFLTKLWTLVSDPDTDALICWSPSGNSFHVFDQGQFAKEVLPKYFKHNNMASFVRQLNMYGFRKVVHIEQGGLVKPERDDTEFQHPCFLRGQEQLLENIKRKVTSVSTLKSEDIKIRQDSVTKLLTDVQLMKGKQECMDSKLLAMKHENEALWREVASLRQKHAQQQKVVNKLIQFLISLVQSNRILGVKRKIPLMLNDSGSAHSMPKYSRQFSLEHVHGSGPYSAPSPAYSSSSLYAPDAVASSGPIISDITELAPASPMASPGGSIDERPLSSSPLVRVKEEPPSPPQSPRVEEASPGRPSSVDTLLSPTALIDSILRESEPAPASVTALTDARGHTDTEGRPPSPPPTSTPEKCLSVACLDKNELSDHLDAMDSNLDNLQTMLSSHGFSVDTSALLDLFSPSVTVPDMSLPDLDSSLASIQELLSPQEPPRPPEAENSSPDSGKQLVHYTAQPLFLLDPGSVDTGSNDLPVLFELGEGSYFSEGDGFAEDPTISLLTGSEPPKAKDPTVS
# Method in brief: as §1
# SPIC = molecular target: T8, SPIC (Homo sapiens, UniProt Q8N5J4 1-248); conditions: protein: recombinant; tags: N-terminal GST; dsDNA, one strand shown
# T8 sequence: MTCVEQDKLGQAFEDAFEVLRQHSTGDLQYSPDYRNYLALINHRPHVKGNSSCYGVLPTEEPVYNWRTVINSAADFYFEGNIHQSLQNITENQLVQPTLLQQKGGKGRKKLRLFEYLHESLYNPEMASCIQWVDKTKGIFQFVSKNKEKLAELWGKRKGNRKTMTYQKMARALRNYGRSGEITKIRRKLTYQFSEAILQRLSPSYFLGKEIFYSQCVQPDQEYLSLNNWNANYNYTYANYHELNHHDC
# Method in brief: as §1
# ELF4 = ELF4 (Homo sapiens, UniProt Q99607 1-663); conditions: protein: recombinant; tags: N-terminal GST; dsDNA, one strand shown
# Sequence of ELF4 (Q99607 whole entry): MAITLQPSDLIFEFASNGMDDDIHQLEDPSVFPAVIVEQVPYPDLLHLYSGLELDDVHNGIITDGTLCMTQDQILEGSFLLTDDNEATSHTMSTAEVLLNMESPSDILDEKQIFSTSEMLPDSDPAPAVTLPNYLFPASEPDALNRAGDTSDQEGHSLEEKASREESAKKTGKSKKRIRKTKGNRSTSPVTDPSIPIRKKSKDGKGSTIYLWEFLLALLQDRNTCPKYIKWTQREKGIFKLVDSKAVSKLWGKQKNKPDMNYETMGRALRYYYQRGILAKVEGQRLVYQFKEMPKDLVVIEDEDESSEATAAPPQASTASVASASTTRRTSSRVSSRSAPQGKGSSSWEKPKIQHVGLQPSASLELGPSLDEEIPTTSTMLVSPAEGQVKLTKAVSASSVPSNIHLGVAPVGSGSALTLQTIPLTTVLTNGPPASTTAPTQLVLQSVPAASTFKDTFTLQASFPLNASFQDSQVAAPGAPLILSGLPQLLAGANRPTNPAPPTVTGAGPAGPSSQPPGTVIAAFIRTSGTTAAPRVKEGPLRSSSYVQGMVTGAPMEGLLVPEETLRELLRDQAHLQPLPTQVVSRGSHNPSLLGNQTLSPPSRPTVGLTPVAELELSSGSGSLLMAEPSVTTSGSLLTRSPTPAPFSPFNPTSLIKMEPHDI
# Method in brief: as §1
# ELK4 = molecular target: T9, ELK4 (Homo sapiens, UniProt P28324-2 1-405); conditions: protein: recombinant; tags: N-terminal GST; dsDNA, one strand shown
# T9 sequence: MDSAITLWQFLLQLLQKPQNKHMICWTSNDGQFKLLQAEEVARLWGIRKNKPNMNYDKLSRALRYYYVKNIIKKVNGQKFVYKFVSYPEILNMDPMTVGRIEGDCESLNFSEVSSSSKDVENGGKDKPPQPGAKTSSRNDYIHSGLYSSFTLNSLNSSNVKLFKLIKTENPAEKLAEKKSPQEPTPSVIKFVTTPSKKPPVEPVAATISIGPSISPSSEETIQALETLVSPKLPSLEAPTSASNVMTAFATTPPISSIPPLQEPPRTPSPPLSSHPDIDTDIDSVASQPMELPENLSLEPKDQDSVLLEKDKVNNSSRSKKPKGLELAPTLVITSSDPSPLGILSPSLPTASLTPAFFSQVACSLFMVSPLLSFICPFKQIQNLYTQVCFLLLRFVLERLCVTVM
# Method in brief: as §1
# ETV2 = molecular target: T10, ETV2 (Homo sapiens, UniProt O00321 1-342); conditions: protein: recombinant; tags: N-terminal GST; dsDNA, one strand shown
# T10 sequence: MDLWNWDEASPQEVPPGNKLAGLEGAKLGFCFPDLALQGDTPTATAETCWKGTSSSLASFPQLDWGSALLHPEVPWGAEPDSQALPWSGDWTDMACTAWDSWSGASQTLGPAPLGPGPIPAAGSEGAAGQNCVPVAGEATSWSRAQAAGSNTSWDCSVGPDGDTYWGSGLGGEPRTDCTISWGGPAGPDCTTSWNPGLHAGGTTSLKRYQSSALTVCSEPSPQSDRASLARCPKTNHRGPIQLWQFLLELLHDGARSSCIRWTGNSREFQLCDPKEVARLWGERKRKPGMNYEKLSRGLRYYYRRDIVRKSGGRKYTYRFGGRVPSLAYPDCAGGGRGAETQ
# Method in brief: as §1
# ELF3 = molecular target: T11, ELF3 (Homo sapiens, UniProt P78545 1-371); conditions: protein: recombinant; tags: N-terminal GST; dsDNA, one strand shown
# T11 sequence: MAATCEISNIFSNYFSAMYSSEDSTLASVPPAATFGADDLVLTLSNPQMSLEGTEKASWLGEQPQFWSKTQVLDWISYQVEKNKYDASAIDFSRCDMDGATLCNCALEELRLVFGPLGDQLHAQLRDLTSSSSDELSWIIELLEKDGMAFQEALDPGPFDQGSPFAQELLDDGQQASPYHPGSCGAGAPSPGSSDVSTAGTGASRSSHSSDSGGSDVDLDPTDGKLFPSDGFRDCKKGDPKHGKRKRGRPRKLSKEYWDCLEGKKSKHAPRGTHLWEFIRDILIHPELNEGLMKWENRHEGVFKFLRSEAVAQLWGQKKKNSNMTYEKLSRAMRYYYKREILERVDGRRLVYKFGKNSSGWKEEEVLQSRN
# Method in brief: as §1
# CRX = CRX (Homo sapiens, UniProt O43186 1-299); conditions: protein: recombinant; tags: N-terminal GST; dsDNA, one strand shown
# Sequence of CRX (O43186 whole entry): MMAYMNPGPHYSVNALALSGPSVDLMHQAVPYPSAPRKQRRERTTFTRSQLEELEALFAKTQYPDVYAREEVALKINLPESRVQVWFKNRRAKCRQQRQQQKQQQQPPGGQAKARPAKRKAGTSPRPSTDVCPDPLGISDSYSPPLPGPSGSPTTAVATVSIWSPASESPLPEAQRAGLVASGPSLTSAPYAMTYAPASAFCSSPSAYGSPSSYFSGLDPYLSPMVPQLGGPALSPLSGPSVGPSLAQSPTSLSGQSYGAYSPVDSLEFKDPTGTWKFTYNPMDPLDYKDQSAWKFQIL
# Method in brief: as §1
# ETV1 = ETV1 (Homo sapiens, UniProt P50549 1-477); conditions: protein: recombinant; tags: N-terminal GST; dsDNA, one strand shown
# Sequence of ETV1 (P50549 whole entry): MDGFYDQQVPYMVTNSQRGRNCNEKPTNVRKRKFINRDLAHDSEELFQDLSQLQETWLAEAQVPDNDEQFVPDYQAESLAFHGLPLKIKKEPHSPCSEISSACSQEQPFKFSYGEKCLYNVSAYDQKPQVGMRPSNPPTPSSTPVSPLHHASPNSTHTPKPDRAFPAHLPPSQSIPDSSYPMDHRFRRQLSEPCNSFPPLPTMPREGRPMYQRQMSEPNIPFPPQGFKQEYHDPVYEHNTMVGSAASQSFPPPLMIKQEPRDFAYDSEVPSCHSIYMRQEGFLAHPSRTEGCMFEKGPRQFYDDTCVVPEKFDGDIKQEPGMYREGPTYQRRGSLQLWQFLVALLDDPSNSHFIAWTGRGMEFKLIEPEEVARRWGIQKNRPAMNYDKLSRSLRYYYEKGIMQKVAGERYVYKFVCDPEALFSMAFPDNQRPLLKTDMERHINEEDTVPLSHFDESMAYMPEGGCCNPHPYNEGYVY
# Method in brief: as §1
sequence,measurement,setting,value
ATTTGC,binding signal,FLI1,"1.3 fold enrichment (6-mer frequency, TF over GST control)"
same,binding signal,ELK1,"1.36 fold enrichment (6-mer frequency, TF over GST control)"
same,binding signal,GABPA,"1.34 fold enrichment (6-mer frequency, TF over GST control)"
same,binding signal,ERG,"1.32 fold enrichment (6-mer frequency, TF over GST control)"
same,binding signal,ELF1,"1.34 fold enrichment (6-mer frequency, TF over GST control)"
same,binding signal,EHF,"1.17 fold enrichment (6-mer frequency, TF over GST control)"
same,binding signal,SPI1,"1.41 fold enrichment (6-mer frequency, TF over GST control)"
same,binding signal,SPIB,"1.32 fold enrichment (6-mer frequency, TF over GST control)"
same,binding signal,ELK3,"1.2 fold enrichment (6-mer frequency, TF over GST control)"
same,binding signal,FEV,"1.29 fold enrichment (6-mer frequency, TF over GST control)"
same,binding signal,ETV5,"1.4 fold enrichment (6-mer frequency, TF over GST control)"
same,binding signal,HSF1,"1.47 fold enrichment (6-mer frequency, TF over GST control)"
same,binding signal,SPIC,"1.29 fold enrichment (6-mer frequency, TF over GST control)"
same,binding signal,ELF4,"1.23 fold enrichment (6-mer frequency, TF over GST control)"
same,binding signal,ELK4,"1.3 fold enrichment (6-mer frequency, TF over GST control)"
same,binding signal,ETV2,"1.23 fold enrichment (6-mer frequency, TF over GST control)"
same,binding signal,ELF3,"1.33 fold enrichment (6-mer frequency, TF over GST control)"
same,binding signal,CRX,"1.5 fold enrichment (6-mer frequency, TF over GST control)"
same,binding signal,ETV1,"1.38 fold enrichment (6-mer frequency, TF over GST control)"
